The whole screen tested about 68,000 compounds, of which about 2,700 (4%) showed an effect of 50% or more. This excerpt belongs to a sample that is enriched for strong results.

The assay deals with Plasmodium berghei. As to the kind of experiment: Screen against P. berghei liver stage (PbLuc), transformed with Luciferase, at 2uM. The conditions noted are these: tested at 2 uM. In kind it is functional, HepG2.
Regarding `Cc1cc(N2CCC(N(C)C(=O)c3sccc3C)CC2)nc(C)n1`, the INHIBITION turned out to be -82.24%.

As for `CC(C)c1nnc2sc(CC3CN(Cc4ccccc4)CCO3)nn12` (configuration not stated), the INHIBITION was 23.33%.

As to `O=c1[nH]c(-c2ccc(Cl)cc2)nc2c1CCNC2`, the INHIBITION amounted to 57.21%.

As for `CN1CCCC2(CC1)CCN(C(=O)CCc1ccccc1F)CC2`, the INHIBITION was determined as 50.59%.

On to `Cc1cccc(CN2CCc3onc(Cn4cccc4)c3C2)n1`, for which the INHIBITION was 15.36%.

Regarding `CCc1nccn1C1CCCN(C(=O)c2cnn3ccc(C)nc23)C1` (configuration not stated), the INHIBITION was -14.3%.

Turning to `CC(C)n1cnc2c(-c3cccnc3)nc(C3CCNCC3)cc21`, the INHIBITION is -17.24%.

In the case of `CC(C)NC(=O)N(C)C(c1cccc(F)c1)c1ccccn1` (configuration not stated), the INHIBITION was -30.55%.

Consider `CCc1ccc(C(=O)N2CCCC(CNS(C)(=O)=O)C2)o1` (configuration not stated), for which the INHIBITION is -23.94%.

As for `CCOc1nnc(CN2CCN(CCOC)C(CC)C2)s1` (configuration not stated), the INHIBITION is recorded as -8.54%.

As for `CCc1n[nH]c(C(=O)NCCn2nccc2C)c1C`, the INHIBITION is 20.71%.

In the case of `Cc1cc(-c2ccc(C(C)N3CCCCC3)cc2)cnc1N` (configuration not stated), the INHIBITION was 69.99%.

As to `O=C(c1cc(C2CC2)on1)N1CCC(Oc2ncccc2Cl)CC1`, the INHIBITION was determined as -22.8%.

On to `CCN(C(C)=O)c1nc(CN2CCN(c3nccs3)CC2)cs1`, for which the INHIBITION was found to be 55.36%.

For `CC(C)CCN1CCCC12Cc1ccccc1CNC2=O` (configuration not stated), the INHIBITION is given as -6.64%.

For the compound `CC(C)c1ccc(C(CN)N2CCc3sccc3C2)cc1` (configuration not stated), the INHIBITION is 11.74%.

As for `CCC(=O)NCC(=O)NCC(C)(C)c1cccc(Br)c1`, the INHIBITION is recorded as 15.2%.

`CC(C)c1nnc2n1CCN(C(=O)CN1CCc3sccc3C1)C2`: the INHIBITION is reported as -9.3%.

`O=C1NCCN2CCN(C(=O)NCCc3ccccc3)CC12` (configuration not stated): the INHIBITION is recorded as 33.48%.

For the compound `Cc1n[nH]cc1C(=O)NCc1cccnc1N1CCc2ccccc2C1`, the INHIBITION is given as 18.63%.

Regarding `O=C(c1ccccc1-c1ccccc1)N1C[C@@H]2CNC[C@]2(C(=O)O)C1`, the INHIBITION was 19.13%.

Regarding `Cc1cccc(N2CC[C@@H]3CN(Cc4csc(C)n4)CCO[C@@H]3C2)n1`, the INHIBITION is 25.87%.

Turning to `Cc1cccc(C2(CNC(=O)c3ccnc(N(C)C)c3)CCOCC2)c1`, the INHIBITION stood at -3.96%.

Consider `Cc1ccoc1C1=NNC(=CN2CCOC(Cn3cccn3)C2)O1` (configuration not stated), for which the INHIBITION was 60.64%.

In the case of `CC1CN(c2ncnc3c2cnn3C)CCN1c1nccs1` (configuration not stated), the INHIBITION is reported as 57.16%.

Consider `Cc1nn(C)c2sc(C(=O)N3CCCC(n4ccnc4C)C3)cc12` (configuration not stated), for which the INHIBITION was 51.49%.

For `COc1cc(N2C[C@@H]3COC[C@]3(COc3ccc(C#N)cn3)C2)ncn1`, the INHIBITION is listed as -15.95%.

Regarding `NC(=O)c1cccc(CC2CCN(C(=O)CO)C2)c1` (configuration not stated), the INHIBITION is on record as -5.6%.

Consider `CCOc1ccc(Oc2cc(N)ccn2)cc1`, for which the INHIBITION was 4%.

Take `CNC(=O)N1CC[C@@H]2CN(Cc3cccc(OC)c3)S(=O)(=O)[C@@H]2CC1`: the INHIBITION was determined as -72.58%.

Take `O=C(N[C@H]1CN(Cc2ccsc2)[C@@H]2CCCO[C@H]12)C1CC1`: the INHIBITION is reported as -1.33%.

On to `O=C(Cc1cccs1)N1CC(c2nc(-c3cnccn3)no2)C1`, for which the INHIBITION was 50.2%.

For the compound `Cc1nn(C)cc1Cn1c(=O)ccc2ccccc21`, the INHIBITION turned out to be 51.36%.

Take `CCn1nc(C)c2nc(C(C)C)nc(N3CCC(O)CC3)c21`: the INHIBITION is recorded as 5.86%.

Regarding `Cc1nc2c(c(=O)[nH]1)CN(C(=O)CCC1CCCN(C)C1)C2` (configuration not stated), the INHIBITION is recorded as 19.48%.

Regarding `O=C(CCc1cc2n(n1)CCCNC2)N1CCSCC1`, the INHIBITION is -9.98%.

Take `Cc1nn(C)c(C)c1C1CCCN1C(=O)c1ccc(C(N)=O)cn1` (configuration not stated): the INHIBITION is recorded as -27.71%.

Regarding `CCc1ncnc2c1CCN(Cc1nccs1)CC2`, the INHIBITION is on record as -6.83%.

For `Cc1nc2[nH]cnc(NCCN3CCOCC3)c-2n1`, the INHIBITION came to -7.81%.

Turning to `CC(NCc1ccsc1)c1ccc(OCc2nccn2C)cc1` (configuration not stated), the INHIBITION turned out to be 24.05%.

Take `Cc1ccsc1CN1CCc2c(nc(N3CCCCC3C)[nH]c2=O)C1` (configuration not stated): the INHIBITION is listed as -17.99%.

For `Fc1cccnc1O[C@@H]1CN(Cc2ccccn2)[C@@H]2CCCO[C@@H]21`, the INHIBITION was determined as 66.64%.

Regarding `CC(O)CCn1ccc2[nH]c(=O)c(C#N)cc2c1=O` (configuration not stated), the INHIBITION is 44.41%.

As for `O=C1CC(NS(=O)(=O)c2ccc(Br)cc2)CN1` (configuration not stated), the INHIBITION is recorded as 27.9%.

For the compound `COc1ccc(F)cc1C(=O)C1CCCN(Cc2cnc(C)s2)C1` (configuration not stated), the INHIBITION is on record as 72.49%.

Consider `Cc1ccc2c(c1)Oc1ncccc1C(=O)N2`, for which the INHIBITION worked out at 9.43%.

Regarding `COc1c(C2CCCN2C(=O)c2cc(C3CC3)on2)c(C)nn1C` (configuration not stated), the INHIBITION is listed as -47.94%.

As to `NC(=O)CC1CCN(C(=O)NCCc2ccc(Cl)s2)CC1`, the INHIBITION worked out at 15.47%.

On to `CC(C)Cn1cncc1CNC1CCSC1` (configuration not stated), for which the INHIBITION was -18.33%.

`CCn1cc(NC(=O)NCC(c2cccc(F)c2)N(C)C)cn1` (configuration not stated): the INHIBITION came to -41.59%.

For the compound `CN(Cc1ccncc1)C1COC2(CCN(Cc3ccccn3)CC2)C1` (configuration not stated), the INHIBITION was determined as 23.59%.

Regarding `CNC(=O)C(C)(C)N1CCC[C@H]1C(=O)NC(C)(C)C`, the INHIBITION is on record as 30.4%.

Source of the values: ChEMBL document CHEMBL4513216, “Probing the Open Global Health Chemical Diversity Library for Multistage-Active Starting Points for Next-Generation Antimalarials” (ACS Infect Dis, 2020).
